Consider 89 compounds from PMC4336329 (PLoS ONE, 2015).

Among all 310,000 compounds or so, about 14,000 (4.5%) showed an effect of 50% or more. Effects have a minus sign here. What follows is part of a selection rich in strong results, with near analogues and random picks from the rest.
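Further: peak tail current of the secondary pulse compared with the same well before compound.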

For this experiment, the target named is human ether-à-go-go-related gene (hERG) potassium channel (human, UniProt Q12809). In words: primary screen, population patch clamp on CHO cells stably expressing hERG; higher = less effect of the substance.
Sequence of human ether-à-go-go-related gene (hERG) potassium channel (Q12809 whole entry, looked up): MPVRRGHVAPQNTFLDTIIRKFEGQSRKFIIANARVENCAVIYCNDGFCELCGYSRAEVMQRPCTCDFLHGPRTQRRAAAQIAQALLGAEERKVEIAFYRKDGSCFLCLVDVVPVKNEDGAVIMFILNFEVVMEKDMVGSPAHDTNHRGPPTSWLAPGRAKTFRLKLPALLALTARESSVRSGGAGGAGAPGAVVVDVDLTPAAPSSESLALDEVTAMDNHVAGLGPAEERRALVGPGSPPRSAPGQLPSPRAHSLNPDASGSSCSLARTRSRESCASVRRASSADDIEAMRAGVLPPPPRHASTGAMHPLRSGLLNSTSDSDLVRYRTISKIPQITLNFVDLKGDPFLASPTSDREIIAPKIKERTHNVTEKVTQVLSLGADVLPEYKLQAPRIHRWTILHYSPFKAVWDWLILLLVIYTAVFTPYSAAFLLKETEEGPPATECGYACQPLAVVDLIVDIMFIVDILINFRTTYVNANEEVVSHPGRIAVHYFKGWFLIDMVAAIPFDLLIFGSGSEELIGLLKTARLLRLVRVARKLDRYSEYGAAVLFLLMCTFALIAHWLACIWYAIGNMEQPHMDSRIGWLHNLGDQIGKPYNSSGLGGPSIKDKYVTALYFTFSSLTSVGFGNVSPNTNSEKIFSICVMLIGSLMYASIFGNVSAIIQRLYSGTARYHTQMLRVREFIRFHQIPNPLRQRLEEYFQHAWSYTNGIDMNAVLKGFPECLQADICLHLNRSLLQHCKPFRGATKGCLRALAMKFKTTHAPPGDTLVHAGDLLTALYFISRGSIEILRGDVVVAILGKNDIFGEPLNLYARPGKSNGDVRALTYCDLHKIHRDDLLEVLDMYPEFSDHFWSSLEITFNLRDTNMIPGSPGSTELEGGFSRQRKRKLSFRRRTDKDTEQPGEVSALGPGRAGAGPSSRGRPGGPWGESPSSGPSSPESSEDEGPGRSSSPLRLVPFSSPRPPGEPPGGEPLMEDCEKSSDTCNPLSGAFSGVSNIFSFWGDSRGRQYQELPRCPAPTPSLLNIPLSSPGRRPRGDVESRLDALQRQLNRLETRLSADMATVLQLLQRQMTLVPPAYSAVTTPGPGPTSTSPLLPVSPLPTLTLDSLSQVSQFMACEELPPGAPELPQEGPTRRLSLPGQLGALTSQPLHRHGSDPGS
As to `Cc1c(CN2CCC(n3nccc3NC(=O)C3CCOC3)CC2)[nH]c2ccccc12` (centres unmarked), the “hERG current change (%, negative = inhibition) at 10uM” value was -30.6%.
Next, `Cc1ccc(S(=O)(=O)N2CCN3CCCC3C2)cc1` (centres unmarked): -6.76%.
`C/C(CC(=O)Nc1ccc(Cl)cc1Cl)=N\NC(=O)C(=O)NCCO`: the “hERG current change (%, negative = inhibition) at 10uM” value is recorded as 6.64%.
In the case of `COc1ccc(CN2CCCC(C(=O)c3sccc3C)C2)cc1O` (centres unmarked) it was -71.9%; in that of `CCn1c2ccc(F)cc2c2nnc(SCCN3CCOCC3)nc21`, -41.2%; in that of `CCOC(=O)c1nsnc1NCCSC(=N)N.I`, 3.69%.
Next, `CN(C)CCCN(C(=O)C1=COCCO1)c1nc2ccc(Br)cc2s1.Cl`: -67.2%; `Cc1ccc(CNC(=O)CCC2CCCN(C(=O)c3ccc4c(c3)OCO4)C2)o1` (centres unmarked): -20.5%.
`CC1CC(C)CN(CCCCOc2ccc([N+](=O)[O-])cc2)C1.O=C(O)C(=O)O` (centres unmarked): the “hERG current change (%, negative = inhibition) at 10uM” value is recorded as -78.8%.
For `O=C(CCn1cccc1)Nc1cccc(F)c1`, the “hERG current change (%, negative = inhibition) at 10uM” value came out at 0.101%.
As for `CC1=C(C(=O)N2CCOCC2)C(c2c(C)cc(C)cc2C)NC(=S)N1` (centres unmarked), the “hERG current change (%, negative = inhibition) at 10uM” value stood at 10.5%.
Next, `COc1ccccc1NS(=O)(=O)c1cccc(C(=O)NCc2ccccn2)c1`: 13.2%; `COc1ccc(OC)c(NC(=O)COC(=O)c2ccc(OC)c(S(=O)(=O)N3CCCC3)c2)c1`: 16.9%.
Regarding `COc1ccc(Cl)cc1C(=O)NNC(=O)CSc1nnnn1C`, the “hERG current change (%, negative = inhibition) at 10uM” value was found to be 9.95%.
For `CCOc1ccc2[nH]c3c(NCCOC)ncnc3c2c1`, the “hERG current change (%, negative = inhibition) at 10uM” value is recorded as -9.5%.
Turning to `CCN(CC)c1ccc(NC(=O)CN(C)Cc2cccs2)cc1`, the “hERG current change (%, negative = inhibition) at 10uM” value is given as 6.07%.
Turning to `Cc1nn(C)c(C)c1S(=O)(=O)N(CC(=O)Nc1ccc2c(c1)OCO2)c1ccc(C(C)C)cc1`, the “hERG current change (%, negative = inhibition) at 10uM” value was 7.38%.
As for `COc1cc(OC)c(OC)cc1CNC(=O)c1cc(=O)c2ccccc2o1`, the “hERG current change (%, negative = inhibition) at 10uM” value was 8.48%.
Next, `O=C(NCCNc1ccc([N+](=O)[O-])cc1)c1ccco1`: -23.7%; `COc1ccc(CCNC(=O)Cn2nc([N+](=O)[O-])c(Br)c2C)cc1OC`: -0.503%.
With `OC(COCc1cccs1)CN1CCN(c2ccccn2)CC1` (centres unmarked), the “hERG current change (%, negative = inhibition) at 10uM” value is -52.5%.
Next, `CC(=O)Nc1nc2ccccc2[nH]1`: -0.326%; `Nc1c2c(nc3sc4c(c13)CCCCC4)CCCCC2`: -25.9%.
Consider `COc1cc(NS(=O)(=O)c2ccc(N)cc2)nc(OC)n1`, for which the “hERG current change (%, negative = inhibition) at 10uM” value came out at 9.57%.
Take `COc1ccc2[nH]cc(CCNC(=O)C3CC(=O)N(c4ccc(Cl)cc4)C3)c2c1` (centres unmarked): the “hERG current change (%, negative = inhibition) at 10uM” value is -10.4%.
With `COc1ccccc1CCN=C(N)NS(=O)(=O)c1ccc(C)c(C)c1`, the “hERG current change (%, negative = inhibition) at 10uM” value is reported as 9.37%.
Turning to `O=C(Cc1ccc(F)cc1)N1CCC(N2CCC(C(=O)N3CCOCC3)CC2)CC1`, the “hERG current change (%, negative = inhibition) at 10uM” value is reported as 9.76%.
Next, `CCOC(=O)c1c(C=O)c(C)n(Cc2ccc(Cl)cc2)c1C`: -18.8%; `O=C(CN1C(=O)C2CC=CCC2C1=O)Nc1ccc(S(=O)(=O)NC2=NCCCCC2)cc1` (centres unmarked): 1.02%.
Next, `FC(F)Oc1ccccc1/C=N/Nc1nc2ccccc2o1`: 33.5%; `CCOc1ccc(N2CC(C(=O)Nc3nnc(CC)s3)CC2=O)cc1` (centres unmarked): -53.6%; `CCCCOc1ccc(C(=O)N2CCNC(=O)C2CC(=O)OC(C)C)cc1` (centres unmarked): 13.1%.
Next, `CC(C(=O)NCC(=O)Nc1ccc(F)c(F)c1F)N1CCN(c2ccc(O)cc2)CC1` (centres unmarked): -6.1%; `Cc1cnccc1CN(C)Cc1cn(C)nc1-c1ccc(Oc2ccccc2)cc1`: -27.4%; `COc1ccc(/C=C/C(=O)NC(=S)N2C[C@H]3C[C@H](C2)c2cccc(=O)n2C3)cc1`: -18.2%.
`O=C(CCc1ccccc1)Nc1ccnn1C1CCN(C/C=C/c2ccccc2)CC1`: the “hERG current change (%, negative = inhibition) at 10uM” value was -72.1%.
In the case of `O=C(c1cccc(C(F)(F)F)c1)C1CCCN(Cc2cccn2-c2ncccn2)C1` (centres unmarked) it was -95.7%; in that of `Cc1ccc(NC(=O)CSc2nc(=O)n(Cc3ccncc3)c3c2CCC3)c(C)c1`, -26.1%.
Next, `CCN1CCN(C(=S)Nc2ccc([N+](=O)[O-])cc2)CC1`: -26.6%.
As for `CCCn1c2ccccc2c2nc3ccccc3nc21`, the “hERG current change (%, negative = inhibition) at 10uM” value stood at 13%.
For the compound `Cc1cccc2cc(CN(CCCN(C)C)C(=S)NCCc3ccccc3)c(=O)[nH]c12`, the “hERG current change (%, negative = inhibition) at 10uM” value is recorded as -72%.
Turning to `COc1cc(OC)cc(C(=O)NC2CCCN(Cc3ccc(Cl)cc3)C2)c1` (centres unmarked), the “hERG current change (%, negative = inhibition) at 10uM” value is reported as -37.1%.
`CCNc1nc(NCC)nc(N/N=C/c2ccc([N+](=O)[O-])o2)n1`: the “hERG current change (%, negative = inhibition) at 10uM” value is recorded as -50.8%.
In the case of `COc1ccc2c(c1)c(=O)oc1c(C)c(OCc3cc(C(=O)O)oc3C)ccc12` it was 22.5%; in that of `CCn1cc(CN2CCc3c([nH]c4ccccc34)C2c2cccc(OC)c2)c(C)n1` (centres unmarked), -57.3%; in that of `CC1(C(=O)N2CCN(c3ccccc3)CC2)CC1(Cl)Cl` (centres unmarked), 6.47%.
`N#CCCN(C(=O)COC(=O)c1ccc2c(c1)NC(=O)CS2)c1ccc2c(c1)OCCO2`: the “hERG current change (%, negative = inhibition) at 10uM” value was found to be -22.8%.
Consider `O=C(CN1C(=O)CSc2ccccc21)NC1CCCC1`, for which the “hERG current change (%, negative = inhibition) at 10uM” value is reported as 0.766%.
Regarding `CC(=O)c1ccc(NS(=O)(=O)Cc2ccccc2)cc1`, the “hERG current change (%, negative = inhibition) at 10uM” value worked out at 3.41%.
In the case of `Cc1cc2nc3n(c2cc1C)CC1CC(C(=O)NCC2CC2)N(C)C31` (centres unmarked) it was -1.83%; in that of `Cc1ccc(NCC(=O)Nc2cccc(F)c2)cc1S(=O)(=O)N1CCCCCC1`, -22.6%.
Next, `CCOCCOC(=O)c1ccc(-n2cnc(C)n2)nc1`: 16.3%; `CC(NC(=O)c1ccccc1SCC(=O)N1CCCC1)c1ccccc1` (centres unmarked): -26.1%; `CC(=O)N(CCC1(C(C)C)CCOC(C)(C)C1)C(C)c1cccs1` (centres unmarked): -2.41%.
Consider `CCCCNC(=O)c1ccc(CNS(=O)(=O)c2ccc(Br)cc2)cc1`, for which the “hERG current change (%, negative = inhibition) at 10uM” value was 2%.
Next, `COc1ccc(C(=O)C2CN(C)CC2c2ccc(Cl)cc2)cc1` (centres unmarked): -73.1%; `CC1Cc2ccccc2N1c1ncnc(N)c1[N+](=O)[O-]` (centres unmarked): -24.2%.
For the compound `COc1ccc(/C=C/C(=O)NCCCN2CCCC2)cc1`, the “hERG current change (%, negative = inhibition) at 10uM” value was -44.5%.
In the case of `COc1ccccc1N1CCN(C(CNS(=O)(=O)c2ccc(C)cc2)c2cccnc2)CC1` (centres unmarked) it was -38.9%; in that of `NCCNc1ccc2nnnn2n1`, 38.7%.
Next, `CC1CCCCN1C(=O)COC(=O)c1ccc2c(c1)C(=O)N(Cc1ccco1)C2=O` (centres unmarked): -34.9%.
Turning to `CSc1ncc(C(=O)Nc2cccc(C)c2C)c(C)n1`, the “hERG current change (%, negative = inhibition) at 10uM” value was 9.56%.
For `COc1cccc(NC(=O)CN(C)C(=O)c2ccc(NC3CC3)c([N+](=O)[O-])c2)c1`, the “hERG current change (%, negative = inhibition) at 10uM” value is -73.4%.
For `CCOC(=O)c1sc(NS(=O)(=O)c2cc(C)ccc2C)nc1C`, the “hERG current change (%, negative = inhibition) at 10uM” value is listed as 10.4%.
Next, `CC(C)[C@H](NC(=O)c1ccccc1F)C(=O)Nc1ccc2c(c1)OCO2`: 5.82%.
For `O=C(CNC(=O)C1COc2ccccc2O1)N/N=C\c1ccccc1Cl` (centres unmarked), the “hERG current change (%, negative = inhibition) at 10uM” value is 4.64%.
In the case of `O=C(CN1CCCCC1)NCC(=O)Nc1ccc(Br)cc1C(=O)c1ccccc1` it was -79.1%; in that of `Cc1ccccc1NC(=O)CSc1ccncc1`, -1.94%.
In the case of `Cc1nc2cc(C(F)(F)F)ccc2n1C1CCN(Cc2nnnn2CCc2ccccc2)CC1`, the “hERG current change (%, negative = inhibition) at 10uM” value is listed as -68.4%.
Next, `Nc1c(Cl)ncnc1NCC(O)CO` (centres unmarked): 17.7%.
Consider `Br.Cc1cccc(N2C(=O)SC(SC(=Nc3ccccc3)Nc3ccccc3)C2=O)c1` (centres unmarked), for which the “hERG current change (%, negative = inhibition) at 10uM” value was found to be 15.3%.
In the case of `CCOC(=O)c1c(C)[nH]c(C)c1S(=O)(=O)NCC1CCN(Cc2cccc(Cl)c2)CC1` it was -20.5%.
With `COC(=O)C1=C(C)N(CC2CC2)C(=NCc2cc(OC)c(OC)c(OC)c2)N[C@H]1c1ccccc1`, the “hERG current change (%, negative = inhibition) at 10uM” value was -17.5%.
Turning to `CCc1ccc(OCC(=O)Nc2ccc(S(=O)(=O)N3CCCC3)cc2)c(Br)c1`, the “hERG current change (%, negative = inhibition) at 10uM” value is given as -4.25%.
In the case of `CCOC(=O)c1c(C)[nH]c(C(=O)OCc2ccc(F)cc2)c1C` it was -0.855%; in that of `O=C1CS/C(=N\C(=O)N2c3ccccc3Sc3ccccc32)N1`, 5.96%; in that of `CC(C)(CNC(=O)c1ccc(Cl)c(S(=O)(=O)N2CCc3ccccc3C2)c1)N1CCOCC1`, -50.3%.
As to `CCc1c(C)nc2ncnn2c1N1CCN(S(=O)(=O)c2ccc(OC)cc2)CC1`, the “hERG current change (%, negative = inhibition) at 10uM” value is recorded as -36%.
In the case of `COCC1CCCCN1Cc1cn[nH]c1-c1ccc2cc(OC)ccc2c1` (centres unmarked) it was -70.2%; in that of `CCCCCc1cc(=O)oc2c(C(CCN3CCCC3)c3cc(OC)c(OC)c(OC)c3)c(OC)cc(OC)c12` (centres unmarked), -65.6%; in that of `O=C(NCc1ccco1)/C(=C/c1ccc(Cl)cc1)NC(=O)c1ccco1`, -14%.
Next, `CCN(CC)C(=O)CSc1nnc(-c2cc(-c3ccc(Cl)cc3)nc3ccccc23)o1`: -3.85%.
In the case of `O=C(/C=C/c1cccc([N+](=O)[O-])c1)N1CCN(c2ccc(F)cc2)CC1` it was -56.7%.
Consider `O=C(COC(=O)c1cc([N+](=O)[O-])ccc1N1CCOCC1)Nc1ncc(Cl)cc1Cl`, for which the “hERG current change (%, negative = inhibition) at 10uM” value is reported as -29.2%.
Next, `Cc1cccc(CNc2ncnc3ccc(-c4ccoc4)cc23)c1`: -12.4%; `Cc1ccc(C(=O)N(CCCN(C)C)c2nc3ccc(Cl)cc3s2)cc1C.Cl`: -56.4%.
Next, `CC(C)(C)c1ccc(C(=O)NNC(=O)C(=O)N2CCCCC2)cc1`: 14.3%; `CCOC(=O)C1(CCCc2ccccc2)CCN(C(=O)CCc2cnn(C)c2)CC1`: -74.2%; `CCc1ccc(CNCc2ccc(F)cc2)cc1`: -21%.
